Bioassay records from PubChem BioAssay.
Most compounds without a hit are left out; they make up all but 4.6% or so of the library.
D1 PAM = human D1 dopamine receptor positive modulation | actives 0.036% (n = 360,000) | potentiation, % at 10 µM | HEK293 TREx D1 cells, calcium flux, dopamine EC20 potentiation | P21728 | AID 504651; in the data active means potentiation above about 30%; further: 0% is about no effect
Target sequence (P21728 whole entry, looked up): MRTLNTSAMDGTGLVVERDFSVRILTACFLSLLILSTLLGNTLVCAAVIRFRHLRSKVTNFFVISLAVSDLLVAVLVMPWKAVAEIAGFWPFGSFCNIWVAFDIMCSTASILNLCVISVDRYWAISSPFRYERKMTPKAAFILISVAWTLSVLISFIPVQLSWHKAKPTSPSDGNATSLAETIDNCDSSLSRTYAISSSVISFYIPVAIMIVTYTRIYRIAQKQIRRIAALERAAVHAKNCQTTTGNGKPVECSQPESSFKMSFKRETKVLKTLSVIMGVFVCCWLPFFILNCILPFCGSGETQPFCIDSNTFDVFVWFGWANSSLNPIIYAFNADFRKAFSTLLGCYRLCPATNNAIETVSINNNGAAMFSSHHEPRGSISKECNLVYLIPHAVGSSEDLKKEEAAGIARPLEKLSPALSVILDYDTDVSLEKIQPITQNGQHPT
D1 antag = human D1 dopamine receptor antagonism; actives 3.2% (n = 360,000); AID 504652; activity change, negative = inhibition, % at 10 µM; HEK293 TREx D1 cells, calcium flux, dopamine EC80; active compounds read low; P21728; in the data active means activity change below about -30%; further: on the % scale 0 is the no-effect control and ±100 the full control effect
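Kinetic fluorescence of a calcium dye serves as the read-out. D1-expressing Hek293 Trex cells, induced overnight at 30 C, are exposed to compound for 180 s before an EC80 dopamine addition, then read 180 s further.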
TRHR ag = activates the human TRH receptor; TRHR cells, calcium flux fluo-8, FDSS agonist mode; activation, % at 2 µM; actives 0.18% (n = 360,000); P34981; further: 0% is about no effect
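Steps: seed TRHR cells overnight; add fluo-8 no-wash Ca dye, RT 30 min–1.5 h; record 10 s baseline; pin-transfer compounds; monitor fluorescence 1 cycle/s for the agonist window. Calcium increases flag candidate agonists.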
TRHR enhancer = TRH receptor (human) allosteric enhancement; TRHR cells, fluo-8 calcium fluorescence, EC20 TRH enhancement; enhancement, % at 2 µM; actives 0.66% (n = 360,000); AID 493056; in the data active means enhancement above about 30%; further: 0% is about no effect
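TRHR-expressing cells loaded with fluo-8 calcium dye were read kinetically (ex 480/em 530) during compound addition, then stimulated with an EC20 of TRH (10 nM final). Enhancement of the Gq-mediated intracellular calcium response was scored.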
D1 ag = activates the human D1 dopamine receptor; P21728; HEK293 T-REx D1 cells, calcium flux, agonist mode; activation, % at 2 µM; actives 1% (n = 360,000); further: 0% is about no effect
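Inducible HEK293 T-REx D1 cells, force-coupled to calcium signalling, were plated at 4000 cells/well with tetracycline and held overnight at 30 C. After no-wash calcium dye loading, compound-evoked calcium rise over 180 s flagged agonists.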
* hit, by the source's call; ! = not active in a repeat. Unless noted, no stated cut-off is given here; in the data, active means activation above about 30%; inactive means the rest.

For CN(C)CCCN(C(=O)c1ccc(C(=O)c2ccccc2)cc1)c1nc2c(F)cccc2s1 the results were D1 PAM 0, D1 antag -8, TRHR ag 0, TRHR enhancer 2 and D1 ag 9.
Screening Cn1c(=O)n(-c2ccc(F)c(Cl)c2)c(=O)c2sc3ccccc3c21 returned D1 PAM -2, D1 antag 3, TRHR ag 0, TRHR enhancer -2 and D1 ag 8.
COc1ccc(NC(=O)CSCc2cc(=O)c3cc(Cl)ccc3[nH]2)cc1 was read as D1 PAM 0, D1 antag 9, TRHR ag 0, TRHR enhancer -2 and D1 ag -1.
For O=S(=O)(c1ccc2c(c1)OCCO2)N1CCN(S(=O)(=O)c2cc(F)c(Br)cc2F)CC1 the results were D1 PAM 3, D1 antag 1, TRHR ag -2, TRHR enhancer -4 and D1 ag 1.
COc1ccc(N(CC(=O)NC2CCCCC2)C(=O)CCC(=O)Nc2nc(C)cs2)cc1OC was read as D1 PAM 1, D1 antag -45*, TRHR ag 1, TRHR enhancer 1 and D1 ag 0.
`CCOc1ccc(N2C(=O)c3[nH]nc(-c4ccc(OC)cc4)c3C2c2cccs2)cc1` (stereo unspecified) gave D1 PAM -2, D1 antag 16, TRHR ag 3, TRHR enhancer 1 and D1 ag 0.
Cc1ccc(Nc2nc(-c3c(C)nc4ccccn34)cs2)cc1 was read as D1 PAM -6, D1 antag -48*, TRHR ag -1, TRHR enhancer -9 and D1 ag 2.
For C1CCC(Nc2nc3nonc3nc2N2CCSCC2)C1 the results were D1 PAM -8, D1 antag 0, TRHR ag 0, TRHR enhancer 32* and D1 ag 4.
Screening Cc1ccc(NC(=O)Cn2c(=O)n(CCCCC(=O)NCc3ccc4c(c3)OCO4)c(=O)c3ccccc32)cc1 returned D1 PAM -1, D1 antag 6, TRHR ag 0, TRHR enhancer 0 and D1 ag 15.
`CC1(C)Cc2c(cnn2-c2cccc(F)c2)C(NC(=O)c2ccc[n+]([O-])c2)C1` (stereo unspecified) gave D1 PAM -1, D1 antag -23, TRHR ag 0, TRHR enhancer 31* and D1 ag 1.
COc1ccc(C2C(C(C)=O)=C(C)N=c3s/c(=C\c4cc(C)n(C)c4C)c(=O)n32)c(OC)c1 (stereo unspecified) was read as D1 PAM -7, D1 antag -13, TRHR ag 53*, TRHR enhancer 10 and D1 ag 121*.
`O=C(C1CCN(c2ncnc3c2nc2n3CCCCC2)CC1)N1CCN(c2cccc(Cl)c2)CC1` gave D1 PAM -2, D1 antag -31*!, TRHR ag -1, TRHR enhancer 6 and D1 ag 7.
COc1ccccc1/C=C/C(=O)NCC(=O)N/N=C/c1ccc2c(c1)OCO2 was read as D1 PAM 4, D1 antag 6, TRHR ag 0, TRHR enhancer -2 and D1 ag -4.
CN(c1ccc(F)cc1)S(=O)(=O)c1ccc(Cl)c(C(=O)Nc2ccncc2)c1 was read as D1 PAM -3, D1 antag -48*, TRHR ag 0, TRHR enhancer -3 and D1 ag 8.
Fc1ccccc1N1CCN(C2CCN(Cc3c[nH]c4ccccc34)CC2)CC1 was read as D1 PAM -7, D1 antag -7, TRHR ag -1, TRHR enhancer 3 and D1 ag 46*.
COc1ccc(N2CCN(C(=O)c3ccc(NC(=O)C4=CSCCO4)cc3)CC2)cc1 was read as D1 PAM -2, D1 antag 4, TRHR ag 0, TRHR enhancer -4 and D1 ag 3.
`Cc1nc2sc(C(N)=O)c(N)c2c(-c2ccc(Br)cc2)c1C(=O)Nc1ccc(Cl)cc1` gave D1 PAM 3, D1 antag 0, TRHR ag 0, TRHR enhancer 0 and D1 ag 3.
Screening Cc1cc(NC(=O)CCSc2nc(-c3ccco3)cc(C(F)(F)F)n2)no1 returned D1 PAM -4, D1 antag -13, TRHR ag 0, TRHR enhancer -1 and D1 ag 55*.
`Cc1ccc(-c2cc(C(=O)Nc3cc(C)ccc3C)[nH]n2)c(O)c1` gave D1 PAM -9, D1 antag -37*, TRHR ag 1, TRHR enhancer 7 and D1 ag -1.
`CC1(C)CC(=O)c2cc(OCC(=O)NCCCN3CCN(c4ccccc4F)CC3)ccc2O1` gave D1 PAM -13, D1 antag -81*, TRHR ag -1, TRHR enhancer 4 and D1 ag -2.
Screening COc1ccccc1NS(=O)(=O)c1cccc(C(=O)NNC(=O)c2ccc(=O)[nH]c2)c1 returned D1 antag -32*, TRHR ag 0, TRHR enhancer -3 and D1 ag 6.
COCCNC(=O)c1ccc(-n2c(-c3ccccc3)cc3c2CCCCC3)cc1 was read as D1 PAM -5, D1 antag -18, TRHR ag 0, TRHR enhancer 0 and D1 ag 39*.
COc1cc(/C=C/c2ccc3cccc(OC)c3n2)c(OC(C)=O)c([N+](=O)[O-])c1 was read as D1 PAM -8, D1 antag -32*, TRHR ag 0, TRHR enhancer -2 and D1 ag 4.
CCOc1ccccc1NC(=O)CSC1=Nc2ccccc2C2=NC(CC(=O)NC3CCCCC3)C(=O)N12 (stereo unspecified) was read as D1 PAM 2, D1 antag 9, TRHR ag -1, TRHR enhancer -7 and D1 ag -1.
O=C1N(Cc2cccc(Cl)c2)C[C@@H]2C[C@@H](c3ccc4nonc4c3)N3CCC[C@@]123 was read as D1 PAM -5, D1 antag -36*, TRHR ag -1, TRHR enhancer -1 and D1 ag 8.
Screening CC1CCCCC1NC(=O)COC(=O)c1c2c(nc3ccccc13)/C(=C/c1ccco1)CC2 (stereo unspecified) returned D1 PAM -2, D1 antag -17, TRHR ag 2, TRHR enhancer -2 and D1 ag 10.
For Cc1ccc(OCC(=O)NNC(=S)NC(=O)C2CCCCC2)c(C)c1 the results were D1 PAM -2, D1 antag -7, TRHR ag 4, TRHR enhancer -3 and D1 ag 47*.
Screening CCCCn1nnnc1SCC(=O)c1ccc(C)c(C)c1 returned D1 PAM -1, D1 antag -3, TRHR ag -1, TRHR enhancer 5 and D1 ag 5.
